Test results from PubChem BioAssay AID1942 (Johns Hopkins Ion Channel Center, 2009).
About 580 (24%) of roughly 2,400 compounds were called active. A selection follows. Values without a mark were called inactive.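 Rule for the calls: active = activity change at or above the mean plus 3 SD of buffer wells without dofetilide, per plate; inactive = the rest.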

These compounds were tested against Potassium voltage-gated channel subfamily KQT member 2 (Rattus norvegicus) (UniProt O88943) (assay: KCNQ2 potentiation in CHO cells – cell-based, FluxOR thallium flux, counter-screen for hERG block protector project, confirmation (AID 1942;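 note: normalized value minus buffer-control mean plus three SD of buffer wells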)). Conditions: FluxOR thallium flux fluorescence, at 10 µM, stronger effect = higher value.
Potassium voltage-gated channel subfamily KQT member 2 (Rattus norvegicus), sequence (O88943 whole entry, looked up): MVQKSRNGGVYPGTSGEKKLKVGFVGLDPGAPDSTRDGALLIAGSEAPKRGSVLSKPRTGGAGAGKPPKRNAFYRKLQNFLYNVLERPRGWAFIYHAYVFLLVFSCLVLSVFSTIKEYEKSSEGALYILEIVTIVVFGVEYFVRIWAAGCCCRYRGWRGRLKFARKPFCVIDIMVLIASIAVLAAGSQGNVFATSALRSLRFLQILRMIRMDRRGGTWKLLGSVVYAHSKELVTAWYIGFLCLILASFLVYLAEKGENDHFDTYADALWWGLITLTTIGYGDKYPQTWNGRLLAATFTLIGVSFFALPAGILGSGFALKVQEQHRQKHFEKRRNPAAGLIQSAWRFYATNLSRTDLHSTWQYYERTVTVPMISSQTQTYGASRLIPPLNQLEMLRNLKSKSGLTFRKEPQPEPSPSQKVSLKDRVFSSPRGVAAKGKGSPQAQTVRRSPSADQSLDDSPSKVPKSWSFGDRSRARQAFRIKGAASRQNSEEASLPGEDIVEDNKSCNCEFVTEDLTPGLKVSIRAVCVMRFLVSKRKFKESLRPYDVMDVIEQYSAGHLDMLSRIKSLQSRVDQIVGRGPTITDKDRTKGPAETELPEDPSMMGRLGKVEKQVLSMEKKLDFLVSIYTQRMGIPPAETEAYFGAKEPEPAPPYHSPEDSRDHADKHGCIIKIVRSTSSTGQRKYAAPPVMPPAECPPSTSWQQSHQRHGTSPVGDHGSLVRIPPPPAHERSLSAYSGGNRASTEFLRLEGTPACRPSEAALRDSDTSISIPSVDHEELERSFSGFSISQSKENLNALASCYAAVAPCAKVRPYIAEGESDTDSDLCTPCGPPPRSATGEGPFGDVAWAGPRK
For O=C(CSc1nnc(-c2ccncc2)o1)c1cccc([N+](=O)[O-])c1, the activity change, less the hit threshold was -29.3%. With CC(C)Nc1nc(SCC(N)=O)nc(N2CCOCC2)n1 the activity change, less the hit threshold was -13.5%. In the case of Cc1nc(NC(=O)c2ccco2)sc1C(=O)O, the activity change, less the hit threshold is reported as -11.4%. With CCn1c(O)c(N=NC(=O)CNC(=O)c2ccccc2F)c2ccccc21 the activity change, less the hit threshold was -8.6%. With COc1ccc(C(=O)NNC(=O)C(=O)Nc2ccc(C)cc2)cc1 the activity change, less the hit threshold was 22.4% (active). Work on CCNC(=O)NC1c2ccccc2CSc2ccccc21 (centres undefined) yielded an activity change, less the hit threshold of -20.6%. Work on COc1ccc(/C=N/NC(=O)c2ccncc2)cc1CN1CCCc2ccccc21 yielded an activity change, less the hit threshold of -22.8%. With CCCCn1nc(NC(=O)COC)c2cc3ccc(C)cc3nc21 the activity change, less the hit threshold was -8.8%. For O=C(NC(=S)Nc1ccccc1N1CCCC1)c1ccco1, the activity change, less the hit threshold was 11.2% (active). In the case of CC1=CN2C(=N)/C(=C/c3ccc(Sc4ccc(Cl)cc4)o3)C(=O)N=C2S1, the activity change, less the hit threshold is reported as -17.8%. Compound CCCNC(=O)N(C)c1nncnc1C(=O)NC has an activity change, less the hit threshold of -17.3%. O=C(NN1C(=O)C2C(c3ccccc3)C=CC(c3ccccc3)C2C1=O)c1ccncc1 (centres undefined) showed an activity change, less the hit threshold of -42.5%. With Cc1ccc(Cn2c(=S)[nH]c3ccccc3c2=O)cc1 the activity change, less the hit threshold was -6.4%. N#Cc1cccc(N=c2ssnc2Cl)c1 was tested, and the activity change, less the hit threshold was -15.2%. Work on O=C(COC(=O)C1CCC(=O)N1)Nc1ccc(Oc2ccccc2)cc1 (centres undefined) yielded an activity change, less the hit threshold of -11%. CC(C)(C)c1ccc(/C=N/NC(=S)Nc2cccnc2)cc1 was tested, and the activity change, less the hit threshold was -14%. With O=C(O)CCSc1ncnc2sc(-c3ccccc3)cc12 the activity change, less the hit threshold was 22.1% (active). Work on CCOC(=O)C1CCCN(C(=S)NC(=O)/C=C/c2ccc(F)cc2)C1 (centres undefined) yielded an activity change, less the hit threshold of -20.7%. With CC1(OC(=O)c2ccc(Cl)nc2)C(=O)C=C2C=C(c3ccc(C#N)cc3)OC=C2C1=O (centres undefined) the activity change, less the hit threshold was -15.2%. In the case of Cc1cccc2nc(-c3cccnc3)c(NCCC(C)C)n12, the activity change, less the hit threshold is reported as -51.2%. Compound Brc1ccc(Nc2nc(-c3cccnc3)cs2)cc1 has an activity change, less the hit threshold of -11.1%. With S=c1nc(Cc2ccc(Cl)cc2)[nH]c2ccccc12 the activity change, less the hit threshold was 28.2% (active). With CCOC(=O)C(=CNc1ccc(OC)cc1[N+](=O)[O-])C(=O)OCC the activity change, less the hit threshold was -13.9%. In the case of COc1cc(C2C(C#N)=C(N)Oc3c2ccc2ccccc32)ccc1OCC(=O)Nc1ccc(C)cc1 (centres undefined), the activity change, less the hit threshold is reported as -15.1%. CCO/C=C1\N=C(c2ccc(F)cc2)OC1=O was tested, and the activity change, less the hit threshold was -13.2%. Compound COc1cc(OC)cc(C(=O)NC(=S)N2CCCCCC2)c1 has an activity change, less the hit threshold of -13.9%. With Cc1ccc(S(=O)(=O)N2C(=O)/C(=C3\SC(=S)NC3=O)c3ccccc32)cc1 the activity change, less the hit threshold was -14.4%. CCC1SC2=NC(C)=C(C(=O)OC)C(c3ccc(C(=O)OC)cc3)N2C1=O (centres undefined) gave an activity change, less the hit threshold of -10.7%. Compound COc1ccc(N2C(=O)CCC(C(=O)O)C2c2ccc(F)cc2)cc1 (centres undefined) has an activity change, less the hit threshold of -16.9%. CCC(C)n1c(=S)[nH]c2ccccc2c1=O (centres undefined) was tested, and the activity change, less the hit threshold was 25% (active). COc1ccc(-c2cc(C(=O)N3CCCC3)no2)cc1OC was tested, and the activity change, less the hit threshold was 2.6% (active). With S=c1[nH]nc(-c2ccccn2)n1/N=C/c1ccc(-c2ccccc2Br)o1 the activity change, less the hit threshold was -12.9%. Cc1cccc(C(=O)CC(=O)c2cc(Cl)ccc2O)c1 gave an activity change, less the hit threshold of -14.2%. With O=c1[nH]c(N2CCN(c3ccccc3)CC2)nc2c1CCCC2 the activity change, less the hit threshold was -11.1%. For COc1ccc(C(=O)NNC(=O)C(=O)Nc2cccc3ccccc23)cc1, the activity change, less the hit threshold was 59.1% (active). Compound Cc1ccccc1NC(=O)CC1S/C(=N/c2nccs2)N(C)C1=O (centres undefined) has an activity change, less the hit threshold of -17.1%. For O=C(c1c(O)c2ccccc2oc1=O)C1CCCCC1, the activity change, less the hit threshold was -4.8%. For COC(=O)c1c(NS(=O)(=O)Cc2ccccc2)sc2c1CCCC2, the activity change, less the hit threshold was 42.1% (active). In the case of Cc1ccc(Nc2nc(C)cs2)cc1, the activity change, less the hit threshold is reported as -9.5%. In the case of C=CCNC(=O)c1onc(CSc2ccc(OC)cc2)c1C(=O)O, the activity change, less the hit threshold is reported as -16.5%. For Cc1ccc(/C=N/Nc2nc(C(C)(C)C)cs2)o1, the activity change, less the hit threshold was -0.3%. Work on CCOc1ccccc1Nc1nc(-c2sc(C)nc2C)cs1 yielded an activity change, less the hit threshold of -22%. Compound Cc1ccc(C(=O)NNC(=S)NC(=O)c2ccc(Cl)cc2)cc1 has an activity change, less the hit threshold of -28.7%. With Cc1nc(NCc2cccnc2)c2c3c(sc2n1)CC(C)CC3 (centres undefined) the activity change, less the hit threshold was 26.7% (active). O=c1c2ccc(Cl)cc2[nH]c(=S)n1CCC1=CCCCC1 was tested, and the activity change, less the hit threshold was 9.4% (active). O=C(/C=C/c1ccccc1)c1cc(Br)ccc(=O)c1O was tested, and the activity change, less the hit threshold was 15% (active). Compound CC(C)=CCCC1=CCC2C(=O)NNC(=O)C2C1 (centres undefined) has an activity change, less the hit threshold of -15.8%. CCOC(=O)c1ccc(NC(=O)Cn2nnc(-c3ccccc3)n2)cc1 showed an activity change, less the hit threshold of -26.4%. CN(C)C(=O)c1cc(C(=O)c2ccc(Cl)cc2Cl)c[nH]1 was tested, and the activity change, less the hit threshold was -14.9%. CCOC(=O)c1c(CC(C)C)csc1NC(=O)c1ccccc1C(=O)O gave an activity change, less the hit threshold of -7.7%. For COCC(=O)Nc1cc(C)cn(Cc2c(F)cccc2Cl)c1=O, the activity change, less the hit threshold was -15.1%. Cc1onc(-c2ccccc2)c1C(=O)NC(=S)Nc1sc2c(c1C#N)CCCC2 gave an activity change, less the hit threshold of -12.6%. CCOC(=O)/C(C)=N/NC(=O)c1ccc([N+](=O)[O-])cc1 was tested, and the activity change, less the hit threshold was 16.8% (active). Compound O=C(NC(=S)Nc1cc(C(F)(F)F)ccc1N1CCOCC1)c1ccco1 has an activity change, less the hit threshold of -11.4%. Compound CN(C)/C=C1/C(=O)N(c2ccc([N+](=O)[O-])cc2)N=C1c1ccccc1 has an activity change, less the hit threshold of -5.3%. Work on C=CCNC(=O)c1ccccc1NC(=O)COc1ccc(OC)cc1 yielded an activity change, less the hit threshold of -11.7%. O=C(Nc1cccc(Br)c1)C1CCCC1 gave an activity change, less the hit threshold of -12.2%. In the case of CN(Cc1ccccc1)C1CCN(Cc2ccccc2[N+](=O)[O-])CC1, the activity change, less the hit threshold is reported as -15.5%. Cc1ccc(OCC(=O)NC(=S)Nc2ccc(Br)cn2)cc1 was tested, and the activity change, less the hit threshold was 12.4% (active). For Cc1onc(-c2ccccc2Cl)c1C(=O)NC(=S)Nc1ccc(C(C)C)cc1, the activity change, less the hit threshold was -9%. COCCNC(=O)C1CC(=O)N(c2ccc(OC)cc2)C1c1ccc(OC)cc1 (centres undefined) showed an activity change, less the hit threshold of -16.8%. For CCCCn1c(N)c(C(=S)NC(=O)CC(C)(C)C)c(=O)n(C)c1=O, the activity change, less the hit threshold was 9.2% (active). O=C1C2C3C=CC(C4CC34)C2C(=O)N1/N=C/c1ccc(-c2ccc(F)cc2[N+](=O)[O-])o1 (centres undefined) was tested, and the activity change, less the hit threshold was -20.9%. Work on O=C(O)c1cc(/C=N\O)ccc1OCc1ccccc1 yielded an activity change, less the hit threshold of -16.1%.
